The list is not random: actives were taken first. Their share in the collection is about 22%.
LmPK inhibitor: LmPK (Leishmania mexicana) enzyme inhibition; Q27686; hit rate 0.37% among 290,000; Potency, µM (titrated, usually from 57.5 µM), inactives show at the highest dose activity change, negative = inhibition, most hits filed as inhibitors; purified LmPK, Kinase-Glo ATP luminescence, 1 h; note: potency is the fitted concentration of half-maximal effect; % is set by controls: 0 for no effect and ±100 for the full control effect
Target sequence (Q27686 whole entry, looked up): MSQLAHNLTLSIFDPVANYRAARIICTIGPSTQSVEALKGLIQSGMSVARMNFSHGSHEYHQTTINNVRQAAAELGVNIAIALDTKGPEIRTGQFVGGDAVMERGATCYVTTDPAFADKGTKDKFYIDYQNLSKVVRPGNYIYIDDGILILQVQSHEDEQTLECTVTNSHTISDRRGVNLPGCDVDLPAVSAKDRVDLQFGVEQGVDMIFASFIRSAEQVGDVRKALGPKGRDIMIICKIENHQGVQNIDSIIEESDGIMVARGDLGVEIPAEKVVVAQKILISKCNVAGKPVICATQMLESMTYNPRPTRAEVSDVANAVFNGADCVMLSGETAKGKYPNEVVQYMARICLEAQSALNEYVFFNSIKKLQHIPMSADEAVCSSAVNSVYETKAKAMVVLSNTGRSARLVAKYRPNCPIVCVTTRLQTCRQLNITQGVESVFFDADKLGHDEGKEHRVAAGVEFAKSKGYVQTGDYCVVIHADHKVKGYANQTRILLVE
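Kinase-Glo luminescence read after 1 h RT reaction of 0.1 nM LmPK with 0.5 mM PEP and 0.1 mM ADP. Activity scaled between uninhibited and enzyme-free controls.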
Pf growth 48h: inhibits P. falciparum growth in the first generation, 48 h | Potency, µM (highest dose often 28.7 µM), for the others: top-dose activity change, negative = inhibition, most hits filed as inhibitors | P. falciparum luciferase growth in erythrocytes, 48 h | hit rate 5.9% among 310,000 | AID 504832; note: potency is the fitted concentration of half-maximal effect; % is set by controls: 0 for no effect and ±100 for the full control effect
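In quantitative HTS format, infected erythrocytes bearing luciferase-reporter parasites were treated for a single generation at 37 C. Luminescence after adding detection reagent served as the growth measure.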
CHX counter: counter-screen hit for Shiga toxin inhibitors, cycloheximide; cell reporter, cycloheximide protein synthesis inhibition counterscreen; max response, %; hit rate 12% among 300,000; in the data active = max response mostly above about 13%, no sharp cut-off; inactive = mostly below about 14%; note: read at 38.3 µM for the half of the compounds with a filed dose; 0% is about no effect
Pf growth 96h: P. falciparum growth inhibition at 96 hour, primary screen for plastid delayed-death inhibitors; P. falciparum luciferase reporter growth, 96 h; Potency, µM (top dose mostly 28.7 µM), inactives show at the top dose activity change, negative = inhibition, actives largely listed as inhibitors; hit rate 6.9% among 320,000; AID 504834; note: potency is the fitted concentration of half-maximal effect; % is set by controls: 0 for no effect and ±100 for the full control effect
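Two parasite generations (96 h, 37 C, 5% CO2) of compound exposure in infected erythrocytes (0.05% parasitemia, 2% hematocrit). Luciferase-reporter P. falciparum; decreased luminescence indicates inhibited growth, aimed at apicoplast-acting delayed death.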
Shiga inhibitor: inhibitors of Shiga toxin in Vero cells; hit rate 9.2% among 290,000; inhibition, % at 38.7 µM; Vero cells, Shiga toxin protein synthesis inhibition reporter; in the data active = inhibition mostly above about 28%, no sharp cut-off; inactive = mostly below about 43%; note: 0% is about no effect
* = called active by the depositor; ? = inconclusive; . = not tested or not shown; [ ] = another dose, or the depositor's remark. Unless noted, calls come from the whole dose curve; as a rule, active = well fitted inhibition curve with a large enough effect; inconclusive = small, poorly fitted or top-dose-only effect, or another doubt; inactive = no such curve, though single readings can be large or run the other way.

SMILES | LmPK inhibitor | Pf growth 48h | CHX counter | Pf growth 96h | Shiga inhibitor
CN(/N=C/c1ccc2c(c1)OCO2)c1ccccc1 | -9% | 139% | 95* | ? | 127*
COc1ccc(CCNC(=O)CC(Cc2ccc(C)cc2)C(=O)O)cc1OC (configuration not stated) | 1% | -1% | -3 | 14% | -5
CCCCn1c(NC(=O)c2ccccc2)c(C#N)c2nc3ccccc3nc21 | 5% | 5.9µM* | -5 | . | -11
CC1CN(C(=O)/C(C#N)=C2\N=C(NC(=O)c3ccccc3Cl)c3ccccc32)CC(C)O1 (configuration not stated) | 0% | -5% | -2 | -9% | -3
N#Cc1cccc(NC(=O)Cn2cnc(S(=O)(=O)N3CCc4ccccc43)c2)c1 | 1% | -25% | -1 | 4.7µM* | -11
COc1ccc2c(c1)C(=O)N1[C@H]3c4cc(C)ccc4OC[C@@H]3[C@H](c3ccccc3)[C@]1(C)C(=O)N2 | . | 9.3µM* | . | ? | .
CC1CCN(C(=O)C2CCC(=O)N(Cc3ccc(Cl)cc3)C2)CC1 (configuration not stated) | -2% | -6% | -3 | -21% | -4
CC(C)(C)N1CCC1CN (configuration not stated) | 3% | 7% | -3 | 25% | -1
Cc1ccc2[nH]c3c(=O)n(CC(=O)Nc4ccccc4N4CCN(C)CC4)ncc3c2c1 | 0% | ? | -2 | ? | -5
O=C(Nc1nc(-c2ccc(Cl)cc2)cs1)NC1CCCCC1 | 9% | ? | 0 | 49% | 7
CCS(=O)(=O)CCSC1OC(COC(C)=O)C(OC(C)=O)C(OC(C)=O)C1OC(C)=O (configuration not stated) | -1% | 5% | -4 | 11% | -9
Clc1cccc(Cl)c1CNc1ccc(N2CCCC2)cc1 | -8% | ? | 20* | 20% | 85
c1ccc2c(NCCc3c[nH]c4ccccc34)c3ccccc3nc2c1 | 3% | 0.59µM* | -11 | 3.3µM* | 24
Cc1cc2c(c(=O)n1Cc1ccc3c(c1)OCO3)C(c1cccnc1)C(C#N)=C(N)O2 (configuration not stated) | 6% | 12µM* | 1 | -12%[5.75 µM] | -7
O=C(Cn1cnc2ccccc2c1=O)NCCC(=O)Nc1ccc(F)cc1 | -5% | 20% | -2 | 3% | 16
CCOC(=O)c1cccc(NC(=O)c2cc3ccccc3o2)c1 | -1% | 108% | 49* | 0% | 57*
C=CCN(C(=O)CCC(=O)Nc1cc(C)on1)C(C(=O)NC(C)(C)C)c1ccc(OC)cc1 (configuration not stated) | 1% | -10% | -1 | 1% | -15
O=[N+]([O-])c1cnc(Sc2ccncn2)s1 | 4% | 31% | 1 | 0% | 17
CCOC(=O)C1CCN(c2ncnc3c2cnn3-c2ccccc2)CC1 | -5% | 26% | 18* | . | 37
CCOc1ccc(NC(=O)CN2CCN(C(=O)c3ccco3)CC2)cc1S(=O)(=O)N1CCCC1 | . | ? | . | 15µM* | .
CCOC(=O)C1CCCN(C(=O)c2cc(COc3ccc(C)nc3)on2)C1 (configuration not stated) | -7% | 11% | 51* | -8% | 73*
COc1ccc(CNC(=O)CN(C(=O)c2snc(C(N)=O)c2N)c2ccc(OC)c(OC)c2)cc1 | 0% | -18% | -6 | ? | -5
Cc1ccc(S(=O)(=O)N2CCCC2C(=O)NCc2ccccc2Cl)cc1 (configuration not stated) | 0% | -15% | -5 | ? | -11
Cc1nnc(-c2ccccc2)nc1N1CCOCC1 | 4% | 13% | -2 | 62% | -11
CCCC(=O)Nc1ccc(C#Cc2ccccc2)cc1 | -1% | 52% | 51* | -34% | 115*
Cc1ccc(NC(=O)COC(=O)Cn2nc(C)c([N+](=O)[O-])c2C)c([N+](=O)[O-])c1 | 5% | 14% | 28* | 50% | 45
c1ccc2c(c1)oc1c(Nc3ccc(CN4CCOCC4)cc3)ncnc12 | -9% | -78% | 92* | ? | 106*
Cc1ccc(C(=O)CC(=O)c2ccccc2)cc1 | -2% | 45% | 48* | 3.7µM* | 66*
CS(=O)(=O)CC(=O)Nc1ccc2nc3n(c(=O)c2c1)CCCCC3 | 6% | 5% | -1 | 6% | 6
